LGR2 antag: Drosophila LGR2 receptor signaling inhibition | HEK293 LGR2, CRE-luciferase, bursicon-stimulated, 4 h | inhibition, % at 9.99 µM | 380,000 tested, 0.35% active | AID 720647;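 active = drop in luminescence signal, shown as inhibition above about 50% in the replicate tests, limit read from the data, passing the limit was not always enough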;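 also: agonist challenge used bursicon conditioned medium at about half maximal strength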
EBV LMP1 NFkB: inhibitors of Epstein-Barr LMP1-induced NF-kappaB reporter | inhibition, % at 12.5 µM | 350,000 tested, 0.69% active | LMP1-induced NF-kappaB luciferase reporter cells, luminescence | AID 504558; in the data active = inhibition above about 41%;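 also: 0% = neutral control wells and 100% = reference inhibitor control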
Shn3 3UTR inh: Schnurri-3 reporter inhibition in Clone20 osteoblasts; inhibition, % at 12.5 µM; Clone20 osteoblast Shn3 3'UTR firefly luciferase, 24 h; 360,000 tested, 0.52% active; AID 588674;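 active = mean inhibition of at least 75% with every replicate also reaching 75%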;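 also: 0% = median of neutral control wells and 100% = pilot-screen positive control compound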
EWS-Fli block: EWS/Fli transcriptional activity inhibition. inhibition, % at 12.6 µM. A673 NR0B1-luciferase reporter, viability-normalised. 350,000 tested, 0.67% active;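 active = mean inhibition of at least 50% after viability correction, with every replicate also passing that limit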;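 also: firefly luciferase signal divided by Alamar Blue viability fluorescence both relative to DMSO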
PAX8 inh HTS: PAX8 transcriptional activity inhibition; 360,000 tested, 1.2% active; RMG-I TPO-luciferase reporter, SteadyGlo, 24 h; inhibition, % at 12.6 µM; AID 652154;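 active = mean replicate inhibition at least 60% with every replicate also reaching 60%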;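 also: luciferase light reporting Pax8 driven TPO promoter activity; plate controls were median of neutral control wells for no effect and mitoxantrone controls for full effect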
MITF TRPM1 inh: reduces MITF-dependent TRPM1 promoter luciferase signal; inhibition, % at 12.5 µM; 330,000 tested, 0.83% active; AID 488899; SK-MEL-5 TRPM1 promoter luciferase, 24 h;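 active = mean inhibition across replicates of 60% or more, whatever share of single replicates reaches that level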
* hit, by the source's call. Sampled rows, rich in hits. Any-hit rate of the full collection: about 2.2%.

`CCCOc1ccccc1C1CC(=O)Nc2cc3c(cc21)OCCO3` (configuration not stated) gave EBV LMP1 NFkB 4.3, Shn3 3UTR inh 87.3* and MITF TRPM1 inh 36.8.
Screening O=[N+]([O-])c1cccc2c(N3CCCC3)ccnc12 returned LGR2 antag 5.5, EBV LMP1 NFkB -38.4, Shn3 3UTR inh 62.4, EWS-Fli block 47.0, PAX8 inh HTS 20.9 and MITF TRPM1 inh 81.3*.
For COc1cccc2c1C(=O)c1c(O)c3c(c(O)c1C2=O)C[C@@](O)(C(=O)CO)C[C@@H]3OC1CC(N)C(O)C(C)O1 (some centres not stated) the results were EBV LMP1 NFkB 61.9*, Shn3 3UTR inh 87.2*, EWS-Fli block 10.2, PAX8 inh HTS 81.4* and MITF TRPM1 inh 59.9.
`CCn1c(=O)c([N+](=O)[O-])c(Cl)c2ccccc21` gave EBV LMP1 NFkB -4.1, Shn3 3UTR inh 96.4* and MITF TRPM1 inh 94.0*.
For O=C(C[C@H]1CC[C@H]2[C@@H](COC[C@H](O)CN2Cc2cc(F)ccc2F)O1)NCc1ccccc1 the results were LGR2 antag 7.3, EWS-Fli block 5.3 and PAX8 inh HTS -19.3.
Screening O=C(Nc1cccc(Cl)c1)N[C@H]1CC[C@@H](CCNC(=O)C2CCCCC2)O[C@H]1CO returned LGR2 antag -2.9, EWS-Fli block -0.7 and PAX8 inh HTS -11.9.
`Oc1ccc(N=Nc2ccc3c(c2)OCCO3)c2ncccc12` gave LGR2 antag -18.7, EBV LMP1 NFkB -6.3, Shn3 3UTR inh 95.0*, EWS-Fli block 21.3, PAX8 inh HTS 76.3* and MITF TRPM1 inh 73.0*.
`COc1ccc(/C=C(\C#N)C(=O)N2CCOCC2)cc1Br` gave LGR2 antag 10.0, EBV LMP1 NFkB -9.6, Shn3 3UTR inh 6.4 and MITF TRPM1 inh -6.0.
Screening C[C@@H]1CN([C@H](C)CO)C(=O)c2cc(NS(=O)(=O)c3ccc(F)cc3)ccc2O[C@@H](C)CCCCO[C@H]1CN(C)C(=O)Nc1ccc(F)cc1 returned LGR2 antag 11.6, EWS-Fli block -4.2 and PAX8 inh HTS 21.1.
`O=C1/C(=C/c2cccnc2)CC/C1=C\c1cccnc1` gave LGR2 antag 7.7, EBV LMP1 NFkB -2.0, Shn3 3UTR inh -15.8, EWS-Fli block -14.0, PAX8 inh HTS 0.0 and MITF TRPM1 inh 2.3.
`O=C(O)c1ccccc1C(=O)N1CCN(Cc2ccc3c(c2)OCO3)CC1` gave LGR2 antag -8.3, Shn3 3UTR inh -11.8, EWS-Fli block 1.2, PAX8 inh HTS -7.4 and MITF TRPM1 inh -26.0.
For O=C(NCCc1ccncc1)[C@H]1[C@H](CO)[C@H]2Cn3c(ccc(-c4ccccc4)c3=O)[C@@H]1N2 the results were LGR2 antag -0.5 and EWS-Fli block -2.7.
For COc1cccc2cc(-c3nnc(-c4ccccc4)o3)c(=O)oc12 the results were LGR2 antag 11.4, EBV LMP1 NFkB 49.6*, Shn3 3UTR inh 15.6, EWS-Fli block 15.8, PAX8 inh HTS -71.2 and MITF TRPM1 inh 4.5.
`CCCN(C)C[C@H]1OCCCC[C@@H](C)Oc2ccc(NC(=O)c3ccccc3)cc2C(=O)N([C@H](C)CO)C[C@H]1C` gave LGR2 antag 9.0, EWS-Fli block 5.0 and PAX8 inh HTS 83.3*.
COc1ccc(S(=O)(=O)Nc2ccc3c(c2)C(=O)N([C@H](C)CO)C[C@H](C)[C@@H](CN(C)C(=O)Nc2ccccc2)OCCCC[C@@H](C)O3)cc1 was read as LGR2 antag 1.1, EWS-Fli block 6.7 and PAX8 inh HTS -2.1.
`CCN(CC)S(=O)(=O)c1ccc(N/N=C/c2cc(OC)ccc2O)nc1` gave LGR2 antag -4.7, EBV LMP1 NFkB 46.2*, Shn3 3UTR inh 80.5, EWS-Fli block 8.1, PAX8 inh HTS 67.6* and MITF TRPM1 inh inconclusive.
Screening N#C[C@@H]1[C@H](c2ccccc2/C=C/c2ccccc2)[C@H](CO)N1S(=O)(=O)c1ccccc1 returned LGR2 antag 9.4, EWS-Fli block 7.4 and PAX8 inh HTS 8.1.
`O=[N+]([O-])c1ccc2nc(NN=Cc3ccc(O)cc3)sc2c1` gave LGR2 antag 104.8*, EBV LMP1 NFkB -9.5, Shn3 3UTR inh 15.8, EWS-Fli block -1.8, PAX8 inh HTS 2.0 and MITF TRPM1 inh 20.9.
CN(c1ccc(Cl)cc1)c1cc(=O)n(C)c2ccccc12 was read as EBV LMP1 NFkB -25.6, Shn3 3UTR inh 8.9 and MITF TRPM1 inh 27.5.

Screening data from PubChem BioAssay.
